Data taken from the supplement of paper PMC10849652.
About 7,900 targets were measured; listed, in parts, are those with a hit and a random draw of the rest. About 0.6% of all pairs of compound and target were hits. Values without a mark were called inactive.

What was measured:
Experiment in all cases: log2 fold change, soluble protein after heating vs DMSO (PISA); higher = thermal stabilisation; K562 cells, 10 uM, 30 min; active = over 0.2 and 3.5 SD of the protein, either way, in both replicates (recomputed)
[1] = compound: NC(=O)Nc1cc(-c2cccc(F)c2)sc1C(=O)N[C@H]1CCCNC1
How it was run: (§1)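 K562 cells at 2×10^6 cells/mL were given 10 μM compound for 30 min. Aliquots then went through 3 min of heating across 48°C-58°C, were pooled, and were extracted in PBS with 0.5% NP-40 at 4°C, and the supernatant after 21,000xg for 90 min was quantified by TMTpro 16plex LC-MS/MS with channel sums equalised. Thermal stability relative to control samples, from duplicates, is given as log2 fold change.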

[2] = compound: NC(=O)c1cnc(N[C@@H]2CCCC[C@@H]2N)nc1Nc1cccc(-n2nccn2)c1
How it was run: as §1

[3] = compound: NC1(c2ccc(-c3nc4ccn5c(=O)[nH]nc5c4cc3-c3ccccc3)cc2)CCC1
How it was run: as §1

[4] = compound: NCC(=O)Nc1ccc(-n2nc(C(F)(F)F)cc2-c2ccc3c(ccc4ccccc43)c2)cc1
How it was run: as §1

entinostat = compound: Nc1ccccc1NC(=O)c1ccc(CNC(=O)OCc2cccnc2)cc1 [entinostat]
How it was run: as §1

vorinostat = compound: O=C(CCCCCCC(=O)Nc1ccccc1)NO [vorinostat]
How it was run: as §1

citarinostat = compound: O=C(CCCCCCNC(=O)c1cnc(N(c2ccccc2)c2ccccc2Cl)nc1)NO [citarinostat]
How it was run: as §1

silmitasertib = compound: O=C(O)c1ccc2c(c1)nc(Nc1cccc(Cl)c1)c1ccncc12 [silmitasertib]
How it was run: as §1

[5] = compound: O=C1NC(=O)C(c2cnc3ccccn23)=C1c1cn2c3c(cc(F)cc13)CN(C(=O)N1CCCCC1)CC2
How it was run: as §1

[6] = compound: c1cc(OCCN2CCCCC2)cc(-c2n[nH]c3ccc(-c4nnc[nH]4)cc23)c1
How it was run: as §1

Sequence of UniProt Q99757 (Q99757 whole entry, looked up): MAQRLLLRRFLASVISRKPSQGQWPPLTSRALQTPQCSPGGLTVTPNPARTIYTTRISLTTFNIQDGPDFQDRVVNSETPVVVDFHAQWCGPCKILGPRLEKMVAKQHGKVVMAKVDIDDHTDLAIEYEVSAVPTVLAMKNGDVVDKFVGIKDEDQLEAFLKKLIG
Sequence of UniProt O43592 (O43592 whole entry, looked up): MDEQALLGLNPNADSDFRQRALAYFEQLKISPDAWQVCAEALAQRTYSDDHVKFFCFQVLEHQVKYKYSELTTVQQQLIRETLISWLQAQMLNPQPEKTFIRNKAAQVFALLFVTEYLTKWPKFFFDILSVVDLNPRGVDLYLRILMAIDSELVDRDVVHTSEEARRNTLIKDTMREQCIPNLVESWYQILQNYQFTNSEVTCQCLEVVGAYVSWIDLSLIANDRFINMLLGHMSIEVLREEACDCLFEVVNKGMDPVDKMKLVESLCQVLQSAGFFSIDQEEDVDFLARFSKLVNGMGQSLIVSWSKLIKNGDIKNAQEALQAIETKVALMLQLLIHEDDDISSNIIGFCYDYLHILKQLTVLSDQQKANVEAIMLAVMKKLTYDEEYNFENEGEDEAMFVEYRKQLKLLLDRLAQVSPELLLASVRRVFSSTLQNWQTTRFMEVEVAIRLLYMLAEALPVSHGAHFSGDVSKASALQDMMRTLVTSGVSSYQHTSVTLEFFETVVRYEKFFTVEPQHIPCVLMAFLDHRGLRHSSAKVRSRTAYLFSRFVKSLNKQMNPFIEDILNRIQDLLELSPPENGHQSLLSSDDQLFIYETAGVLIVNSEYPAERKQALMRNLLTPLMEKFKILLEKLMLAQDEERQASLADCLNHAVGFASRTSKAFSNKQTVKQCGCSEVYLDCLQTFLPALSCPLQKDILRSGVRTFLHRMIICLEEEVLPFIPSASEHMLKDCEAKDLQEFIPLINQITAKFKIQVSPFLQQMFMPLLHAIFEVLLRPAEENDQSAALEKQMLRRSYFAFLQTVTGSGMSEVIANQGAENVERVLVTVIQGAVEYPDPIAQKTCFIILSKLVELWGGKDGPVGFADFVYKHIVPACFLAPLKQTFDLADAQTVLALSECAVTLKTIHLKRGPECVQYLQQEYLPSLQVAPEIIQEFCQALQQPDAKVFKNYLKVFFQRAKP
Sequence of UniProt Q8NCE0 (Q8NCE0 whole entry, looked up): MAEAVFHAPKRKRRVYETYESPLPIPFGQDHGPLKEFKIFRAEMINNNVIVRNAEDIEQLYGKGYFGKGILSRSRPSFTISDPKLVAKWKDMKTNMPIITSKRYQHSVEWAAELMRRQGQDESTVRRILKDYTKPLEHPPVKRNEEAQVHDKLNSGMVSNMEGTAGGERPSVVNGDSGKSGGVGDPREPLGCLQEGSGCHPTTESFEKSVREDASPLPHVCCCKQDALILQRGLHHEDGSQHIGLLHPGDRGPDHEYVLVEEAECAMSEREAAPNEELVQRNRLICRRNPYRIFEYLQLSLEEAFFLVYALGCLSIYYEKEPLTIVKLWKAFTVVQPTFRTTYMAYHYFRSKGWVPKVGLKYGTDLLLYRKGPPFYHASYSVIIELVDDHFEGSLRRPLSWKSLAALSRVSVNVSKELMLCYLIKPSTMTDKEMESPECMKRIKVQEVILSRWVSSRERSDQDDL
Sequence of UniProt Q16763 (Q16763 whole entry, looked up): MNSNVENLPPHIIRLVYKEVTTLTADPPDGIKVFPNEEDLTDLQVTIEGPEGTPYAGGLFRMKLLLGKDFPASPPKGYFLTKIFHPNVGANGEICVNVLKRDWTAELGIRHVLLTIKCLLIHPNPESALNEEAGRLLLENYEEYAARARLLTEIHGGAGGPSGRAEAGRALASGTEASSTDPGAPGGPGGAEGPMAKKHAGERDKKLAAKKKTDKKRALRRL
Sequence of UniProt O95379 (O95379 whole entry, looked up): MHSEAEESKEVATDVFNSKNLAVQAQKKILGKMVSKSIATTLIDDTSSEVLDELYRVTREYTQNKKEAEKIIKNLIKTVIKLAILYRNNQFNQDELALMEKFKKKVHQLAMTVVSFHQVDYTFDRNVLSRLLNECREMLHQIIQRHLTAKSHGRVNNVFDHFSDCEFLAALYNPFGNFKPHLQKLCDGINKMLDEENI
Sequence of UniProt Q8IZ69 (Q8IZ69 whole entry, looked up): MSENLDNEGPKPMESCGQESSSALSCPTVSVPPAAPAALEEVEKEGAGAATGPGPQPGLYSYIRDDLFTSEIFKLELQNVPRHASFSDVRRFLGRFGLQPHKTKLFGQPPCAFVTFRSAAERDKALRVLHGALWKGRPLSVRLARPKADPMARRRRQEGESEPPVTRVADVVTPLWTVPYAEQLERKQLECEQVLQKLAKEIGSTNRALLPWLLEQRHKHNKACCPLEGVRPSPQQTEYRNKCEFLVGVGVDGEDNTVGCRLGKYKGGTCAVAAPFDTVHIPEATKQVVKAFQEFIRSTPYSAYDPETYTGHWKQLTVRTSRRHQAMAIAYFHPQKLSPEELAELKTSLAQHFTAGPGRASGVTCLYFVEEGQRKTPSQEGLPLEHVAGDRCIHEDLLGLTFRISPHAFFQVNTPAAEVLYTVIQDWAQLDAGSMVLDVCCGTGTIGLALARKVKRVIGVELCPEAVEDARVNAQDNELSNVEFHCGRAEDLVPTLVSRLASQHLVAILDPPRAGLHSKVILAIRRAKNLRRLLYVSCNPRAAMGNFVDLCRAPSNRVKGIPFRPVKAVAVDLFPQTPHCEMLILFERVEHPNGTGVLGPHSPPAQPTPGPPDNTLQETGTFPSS
Sequence of UniProt Q8N3P4 (Q8N3P4 whole entry, looked up): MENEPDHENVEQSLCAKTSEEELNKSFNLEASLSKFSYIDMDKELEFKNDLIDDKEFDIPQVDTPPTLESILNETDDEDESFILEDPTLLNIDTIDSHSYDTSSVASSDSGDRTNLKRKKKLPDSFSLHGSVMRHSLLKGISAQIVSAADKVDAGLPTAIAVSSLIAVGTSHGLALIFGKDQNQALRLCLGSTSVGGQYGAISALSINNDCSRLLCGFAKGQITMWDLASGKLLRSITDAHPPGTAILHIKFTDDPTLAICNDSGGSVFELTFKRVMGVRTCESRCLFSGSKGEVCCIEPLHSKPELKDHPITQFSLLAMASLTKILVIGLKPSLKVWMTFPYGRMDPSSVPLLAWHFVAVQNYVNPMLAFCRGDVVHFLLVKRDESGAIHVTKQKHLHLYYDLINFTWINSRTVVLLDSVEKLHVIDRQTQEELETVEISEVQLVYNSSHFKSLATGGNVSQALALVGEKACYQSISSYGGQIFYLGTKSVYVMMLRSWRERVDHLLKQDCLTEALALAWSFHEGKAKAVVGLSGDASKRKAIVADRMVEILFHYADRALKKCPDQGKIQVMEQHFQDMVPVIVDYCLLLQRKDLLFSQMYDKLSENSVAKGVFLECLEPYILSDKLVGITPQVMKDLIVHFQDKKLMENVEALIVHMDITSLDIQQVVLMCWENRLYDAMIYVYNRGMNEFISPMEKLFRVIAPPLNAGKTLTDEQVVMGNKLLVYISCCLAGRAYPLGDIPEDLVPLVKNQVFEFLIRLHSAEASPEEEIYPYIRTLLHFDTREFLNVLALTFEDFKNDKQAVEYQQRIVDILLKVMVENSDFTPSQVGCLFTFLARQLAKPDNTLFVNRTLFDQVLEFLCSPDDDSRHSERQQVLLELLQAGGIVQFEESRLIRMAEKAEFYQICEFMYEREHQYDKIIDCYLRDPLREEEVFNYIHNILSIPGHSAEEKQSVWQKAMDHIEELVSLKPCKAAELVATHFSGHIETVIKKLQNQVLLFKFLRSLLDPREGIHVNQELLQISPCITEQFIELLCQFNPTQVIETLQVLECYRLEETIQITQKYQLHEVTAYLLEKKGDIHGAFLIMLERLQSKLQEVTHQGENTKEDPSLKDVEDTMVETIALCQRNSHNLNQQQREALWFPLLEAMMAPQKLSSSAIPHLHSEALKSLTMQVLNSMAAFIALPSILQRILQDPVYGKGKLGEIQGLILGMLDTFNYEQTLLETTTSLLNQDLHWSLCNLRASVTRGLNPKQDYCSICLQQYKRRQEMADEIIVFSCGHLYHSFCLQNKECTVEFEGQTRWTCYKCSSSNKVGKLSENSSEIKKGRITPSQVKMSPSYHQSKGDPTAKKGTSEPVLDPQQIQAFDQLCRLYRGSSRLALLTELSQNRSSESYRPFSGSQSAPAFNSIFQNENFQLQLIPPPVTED
Sequence of UniProt Q9Y385 (Q9Y385 whole entry, looked up): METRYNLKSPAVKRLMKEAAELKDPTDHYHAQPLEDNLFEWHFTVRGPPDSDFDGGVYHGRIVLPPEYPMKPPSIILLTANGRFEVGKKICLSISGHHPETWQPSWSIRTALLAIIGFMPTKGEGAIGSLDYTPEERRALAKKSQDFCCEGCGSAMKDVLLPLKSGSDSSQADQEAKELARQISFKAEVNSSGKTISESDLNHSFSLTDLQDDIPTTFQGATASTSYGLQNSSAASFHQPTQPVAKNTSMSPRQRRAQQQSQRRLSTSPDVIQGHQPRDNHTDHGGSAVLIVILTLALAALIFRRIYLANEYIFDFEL
Sequence of UniProt P26368 (P26368 whole entry, looked up): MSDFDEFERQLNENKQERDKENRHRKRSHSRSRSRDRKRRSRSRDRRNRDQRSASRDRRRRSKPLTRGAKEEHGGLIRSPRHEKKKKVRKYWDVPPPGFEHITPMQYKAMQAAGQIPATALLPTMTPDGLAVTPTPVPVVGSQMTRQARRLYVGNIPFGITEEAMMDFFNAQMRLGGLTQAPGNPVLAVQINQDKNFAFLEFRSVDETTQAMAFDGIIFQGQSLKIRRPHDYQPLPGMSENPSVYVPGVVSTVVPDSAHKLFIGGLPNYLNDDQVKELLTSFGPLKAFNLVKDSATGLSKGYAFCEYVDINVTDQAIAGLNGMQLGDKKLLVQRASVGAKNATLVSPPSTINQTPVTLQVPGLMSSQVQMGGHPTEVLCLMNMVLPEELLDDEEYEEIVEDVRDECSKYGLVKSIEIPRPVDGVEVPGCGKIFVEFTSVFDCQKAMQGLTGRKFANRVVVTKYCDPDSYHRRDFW
Sequence of UniProt Q9UL33 (Q9UL33 whole entry, looked up): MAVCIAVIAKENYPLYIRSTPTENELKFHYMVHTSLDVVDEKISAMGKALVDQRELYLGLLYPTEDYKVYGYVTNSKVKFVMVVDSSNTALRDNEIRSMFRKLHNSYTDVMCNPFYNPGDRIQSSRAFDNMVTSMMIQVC

| Target | log2 fold change [1] | log2 fold change [2] | log2 fold change [3] | log2 fold change [4] | log2 fold change (entinostat) | log2 fold change (vorinostat) | log2 fold change (citarinostat) | log2 fold change (silmitasertib) | log2 fold change [5] | log2 fold change [6] |
| --- | --- | --- | --- | --- | --- | --- | --- | --- | --- | --- |
| TRMT2A (UniProt Q8IZ69) | -0.031 | -0.128 | -0.091 | -0.003 | 0.022 | 0.03 | -0.03 | -0.003 | 0.018 | -0.062 |
| UBAP2L isoform 1 (UniProt Q14157) | 0.071 | 0.076 | -0.064 | 0.039 | -0.043 | 0.041 | -0.022 | -0.031 | -0.012 | 0.03 |
| TMEM223 (UniProt A0PJW6) | -0.087 | -0.14 | -0.1 | 0.071 | -0.02 | 0.096 | -0.031 | 0.019 | 0.05 | -0.036 |
| XPO5 (UniProt Q9HAV4) | -0.025 | -0.068 | -0.234 (active) | -0.074 | 0.046 | 0.065 | 0.068 | -0.003 | -0.022 | -0.042 |
| UBC (UniProt P0CG48) | -0.003 | -0.022 | 0.214 | 0.01 | -0.023 | -0.11 | -0.13 | -0.076 | -0.117 | -0.068 |
| TRIP10 (UniProt Q15642) | -0.003 | -0.055 | -0.129 | -0.011 | 0.019 | -0.063 | 0 | 0.046 | -0.207 | -0.014 |
| TP53BP1 isoform 2 (UniProt Q12888) | 0.014 | -0.056 | -0.072 | -0.008 | 0.018 | 0.031 | 0.074 | 0.117 | -0.035 | -0.029 |
| TRAPPC2L (UniProt Q9UL33) | 0.005 | -0.025 | -0.126 | 0.054 | 0.008 | 0.068 | 0.031 | 0.037 | -0.047 | -0.099 |
| UTP4 (UniProt Q969X6) | 0.049 | 0.033 | 0.075 | 0.05 | -0.037 | -0.051 | -0.002 | 0.064 | 0.06 | -0.03 |
| VPS13B (UniProt Q7Z7G8) | -0.064 | -0.033 | -0.069 | -0.039 | -0.033 | 0.041 | 0.018 | 0.038 | -0.043 | -0.03 |
| VPS8 (UniProt Q8N3P4) | -0.035 | -0.125 | -0.15 | -0.088 | 0.077 | 0.158 | -0.004 | 0.078 | -0.006 | -0.012 |
| U2AF2 (UniProt P26368) | -0.125 | -0.021 | 0.033 | -0.051 | -0.031 | -0.129 | -0.014 | -0.049 | 0.113 | -0.09 |
| WASHC2A (UniProt Q641Q2) | -0.013 | -0.012 | -0.159 | 0.021 | -0.038 | 0.024 | -0.035 | 0.072 | 0.016 | -0.056 |
| TNFAIP8 isoform 4 (UniProt O95379) | -0.032 | -0.091 | -0.061 | 0.029 | 0.018 | 0.207 (active) | 0.012 | 0.147 | -0.073 | 0.087 |
| UQCR10 (UniProt Q9UDW1) | -0.053 | -0.043 | 0.076 | 0.02 | -0.003 | 0.187 | 0.045 | -0.003 | -0.067 | -0.026 |
| XPOT (UniProt O43592) | -0.04 | -0.103 | -0.241 | -0.061 | 0.063 | 0.031 | 0.069 | 0.134 | 0.057 | -0.047 |
| XRCC5 (UniProt P13010) | -0.024 | -0.172 | -0.122 | -0.058 | 0.155 | 0.151 | 0.163 | 0.019 | -0.096 | -0.041 |

| Target | log2 fold change [1] | log2 fold change [2] | log2 fold change [3] | log2 fold change [4] | log2 fold change (entinostat) | log2 fold change (vorinostat) | log2 fold change (citarinostat) | log2 fold change (silmitasertib) | log2 fold change [5] | log2 fold change [6] |
| --- | --- | --- | --- | --- | --- | --- | --- | --- | --- | --- |
| UBE2J1 (UniProt Q9Y385) | 0.031 | -0.038 | 0.07 | 0.017 | -0.077 | -0.019 | 0.041 | 0.042 | -0.375 (active) | -0.09 |
| USP15 (UniProt Q9Y4E8) | -0.017 | -0.078 | -0.185 | -0.066 | 0.052 | 0.044 | 0.064 | 0.035 | -0.016 | -0.022 |
| VPS50 (UniProt Q96JG6) | 0.003 | -0.073 | -0.11 | -0.046 | 0.06 | 0.099 | 0.068 | 0.06 | 0.037 | 0.003 |
| TRAPPC11 (UniProt Q7Z392) | -0.033 | -0.11 | -0.187 | 0.007 | 0.011 | 0.012 | -0.006 | 0.044 | -0.036 | -0.053 |
| TXN2 (UniProt Q99757) | -0.039 | -0.009 | 0.088 | 0.049 | 0.023 | -0.072 | 0.054 | -0.072 | -0.09 | -0.036 |
| TSG101 (UniProt Q99816) | -0.02 | -0.082 | -0.157 | -0.033 | 0.038 | -0.007 | 0.053 | 0.025 | -0.103 | 0.025 |
| TMEM214 (UniProt Q6NUQ4) | -0.01 | 0.049 | -0.003 | 0.022 | 0.003 | 0.047 | -0.01 | 0.006 | 0.02 | -0.022 |
| TOM1 isoform 2 (UniProt O60784) | -0.002 | -0.104 | -0.066 | -0.082 | -0.045 | -0.119 | 0.056 | -0.019 | -0.026 | -0.081 |
| TYW1 (UniProt Q9NV66) | -0.022 | 0.05 | 0.004 | 0.013 | 0.028 | -0.056 | 0.053 | 0.039 | -0.141 | -0.007 |
| TSEN2 (UniProt Q8NCE0) | 0.212 | -0.008 | -0.126 | -0.024 | 0.052 | -0.003 | 0.005 | 0.197 | -0.015 | 0.008 |
| VPS51 (UniProt Q9UID3) | -0.02 | -0.119 | -0.082 | -0.048 | 0.07 | -0.035 | -0.002 | 0.068 | 0.022 | 0.1 |
| WDHD1 (UniProt O75717) | -0.037 | -0.054 | -0.156 | -0.106 | 0.09 | 0.119 | 0.176 | 0.025 | -0.107 | -0.001 |
| WDR37 isoform 2 (UniProt Q9Y2I8) | -0.041 | -0.01 | -0.052 | -0.08 | -0.004 | -0.068 | -0.012 | -0.059 | 0.032 | -0.162 |
| UGGT1 (UniProt Q9NYU2) | 0.028 | -0.025 | -0.06 | 0.017 | -0.001 | -0.004 | 0.047 | 0.01 | -0.025 | -0.035 |
| WDR18 (UniProt Q9BV38) | 0.013 | -0.021 | -0.043 | 0.054 | 0.019 | 0.025 | 0.018 | 0.013 | -0.03 | 0.017 |
| UBE2S (UniProt Q16763) | -0.04 | -0.043 | -0.033 | -0.086 | -0.026 | 0.002 | 0.072 | 0.069 | -0.106 | -0.032 |
| UBE3D (UniProt Q7Z6J8) | -0.019 | 0.012 | -0.004 | 0.027 | 0.074 | 0.056 | 0.012 | 0.067 | -0.032 | -0.164 |
